# Screening results deposited in PubChem by National Center for Advancing Translational Sciences (NCATS).
# S2 tox = cell viability loss in ATXN counter-screen | S2 cells (HEK-293 line with an ATXN2-luciferase reporter) viability, CellTiter-Fluor protease fluorescence, 24 h | Potency, µM (titrated, usually from 56.7 µM), usual class: cytotoxic | 400,000 compounds, 0.49% hits | AID 651635; also: nearly all actives have a fitted effect of over 40% in size
# Apoferritin bind = candidate novel general anesthetic via apoferritin binding; P02791; apoferritin/1-aminoanthracene competitive binding, fluorescence; Potency, µM (highest dose often 77.5 µM), for inactives: top-dose activity change, negative = displacement, hits mostly inhibitors; 350,000 compounds, 0.074% hits; also: % is scaled to controls: 0 for no effect and ±100 for the full control effect; nearly all actives have a fitted effect of over 20% in size
# Target sequence (P02791 2-175 limits assumed): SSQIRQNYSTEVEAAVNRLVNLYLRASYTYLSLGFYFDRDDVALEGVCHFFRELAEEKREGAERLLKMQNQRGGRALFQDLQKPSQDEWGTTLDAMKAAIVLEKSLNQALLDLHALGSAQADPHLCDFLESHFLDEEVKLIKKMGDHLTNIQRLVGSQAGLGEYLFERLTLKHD
#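 Concentration-response curves derived by four-parameter Hill fitting of normalized fluorescence, where compounds displaced 1-AMA from 10 uM horse apoferritin following a brief 10 min room-temperature incubation; propofol titration acted as positive control.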
# HepG2 tox = HepG2 cytotoxicity, counter-screen for TGF-b inhibitors; HepG2 CAGA-GFP viability, ATP luminescence, 18 h; Potency, µM (titrated, usually from 46.1 µM), for the others: at the top dose activity change, negative = cytotoxicity, usual class: cytotoxic; 410,000 compounds, 0.76% hits; AID 588856
#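 HepG2 CAGA-GFP cells (1000/well, DMEM with 1% FBS) received compound, then TGF-beta at 500 pg/mL final, and were incubated 18 hours at 37 degrees C. Viability was read by CellTiter-Glo luminescence. Media-only wells were set as complete cell-killing and DMSO as no toxicity.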
# TGFb inhibitor = inhibitors of TGF-b signaling; HepG2 CAGA-GFP TGF-b/SMAD3 reporter, GFP fluorescence, 18 h; TGF-beta stimulated, 500 pg/mL final; 410,000 compounds, 1.2% hits; Potency, µM (doses to about 46.1 µM), for inactives: at the top dose activity, negative = inhibition, most hits filed as inhibitors; AID 588855; also: % is scaled to controls: 0 for no effect and ±100 for the full control effect; nearly all actives have a fitted effect of over 65% in size
#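 Smad-responsive CAGA-GFP expression was quantified in HEPG2 cells exposed to compounds and 500 pg/mL final TGF-beta for 18 h at 37 degrees C; unstimulated wells defined full inhibition.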
# ATXN2 expr inh = reduces ATXN2 reporter expression in HEK-293 cells | 360,000 compounds, 0.72% hits | HEK-293 ATXN2-luciferase reporter, luminescence, 24 h | Potency, µM (doses to about 57 µM), for the others: top-dose activity change, negative = inhibition, actives largely listed as inhibitors; also: % is scaled to controls: 0 for no effect and ±100 for the full control effect; nearly all actives have a fitted effect of over 55% in size
#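 qHTS (up to 57 uM final) was run with 24 h compound exposure of reporter cells at 37 °C. Each well was multiplexed: SteadyGlo luminescence measured ATXN2-luciferase expression after a fluorogenic Gly-Phe-AFC viability readout (25 uM final).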
# * marks the source's active call; other numbers are inactive results; i = inactive; ? = inconclusive; / = no result given; ! = a repeat was not active; [ ] = dose if it differs, or a comment. The list is not random: actives were taken first. Their share in the collection is about 2.4%. Calls follow the shape of the dose curve; as a rule, active = well fitted curve in the direction sought with a large enough effect; inconclusive = small, poorly fitted or top-dose-only effect, or another doubt; inactive = no such curve, though single readings can be large; an effect the other way counts as inactive or inconclusive. Potency is read from the fitted curve at half-maximal effect.
SMILES,S2 tox,Apoferritin bind,HepG2 tox,TGFb inhibitor,ATXN2 expr inh
CN(C)CCOc1ccc(-c2c(-c3ccccc3)sc3ccccc23)cc1,?,/,-107.8%,?,20µM*
NC(N)=N/N=C/c1ccc(OCc2ccccc2)c(OCc2ccccc2)c1,22.4µM*,-9.1%,15.8µM*,17.8µM*,22.4µM*
CCC(C)NC(=O)c1ccccc1NC(=O)c1ccc(CSc2ccccc2)cc1 (stereo not drawn),i,-4.4%,15.8µM*,?,-11.3%
CCCN1CCC(NCc2cn(C)nc2-c2ccc(Oc3ccccc3)cc2)CC1,?,-8.8%,1.26µM*,?,/
O=C(c1ccc(COc2ccc(Cl)cc2)o1)N1N=C(C(F)F)CC1(O)C(F)F (stereo not drawn),i,-17.7%,-84.6%,22.4µM*,-12.7%
Cc1cccc(NC(=O)c2ccc(F)c(S(=O)(=O)NCc3ccco3)c2)c1,i,-21.8%,-8.7%,-23.4%,-21.1%
O=C(CNc1ccc2ccccc2c1)N/N=C/c1ccc([N+](=O)[O-])o1,?,?,7.94µM*,8.91µM*,-6.5%
Cc1cc(C)n(-c2cccc(C(=O)NCC3Cc4cc(Cl)cc(-c5cnccn5)c4O3)c2)n1 (stereo not drawn),i,/,/,/,/
O=C(Nc1ccc(S(=O)(=O)N2CCOCC2)cc1)c1ccc(Cl)cc1Cl,i,-21.1%,-6.5%,-9.8%,/
CCOC(=O)/C=C1\CN(Cc2cc(OC)c(OC)c(OC)c2)S(=O)(=O)c2ccccc21,i,-5.6%,-17.6%,-25.0%,-18.6%
Nc1cccc2c1C(=O)N(C(=O)/C=C/c1cccc(F)c1)C2=O,i,103.9%,13.4%,14.1µM*,?
Cc1ccc(-c2nc(SCCOc3ccccc3C)n3[nH]c(=O)cc3n2)cc1,?,-10.3%,-50.8%,11.2µM*,?
CN[C@@H]1[C@@H](O)[C@@H](O[C@@H]2[C@@H](O)[C@H](O[C@H]3O[C@H](CN)[C@@H](O)[C@H](O)[C@@H]3O)[C@@H](N)C[C@@H]2NC(=O)[C@@H](O)CN)OC[C@]1(C)O,/,/,/,/,4.6%
COc1nc(N2CCCC2)nc(-n2nnc(C(C)=O)c2C)n1,i,-3.5%,-15.2%,0.9%,-8.6%
CCOc1cc(/C=N/N=C(N)N)ccc1OCc1ccc(Cl)cc1,31.6µM*,?,-95.1%,?,?
COc1ccc(Br)cc1CN(C)CC(=O)Nc1c(Cl)cccc1Cl,i,-1.8%,-36.8%,?,-21.5%
COc1ccc(OC)c(CN2C[C@H](Sc3ccc(F)cc3)C[C@H]2C(=O)N(C)C)c1,i,/,/,/,/
CN(C)c1ccc(CNc2nc(-c3ccco3)nn2S(=O)(=O)c2ccc3ccccc3c2)cc1,i,-8.6%,-0.4%,-0.8%,5.3%
Cc1ccc(NC(=O)C2CCN(S(=O)(=O)c3c(C)noc3/C=C/c3cccs3)CC2)cc1F,/,-9.5%,-26.0%,?,/
Cc1oc2c(c1C(=O)NCc1cccnc1)C(=O)c1ccccc1C2=O,2.82µM*,-11.2%,0.447µM*,0.282µM*,2.82µM*
NS(=O)(=O)c1cc(C(=O)OCC(=O)Nc2ccccc2[N+](=O)[O-])ccc1Cl,i,-13.6%,-11.8%,10.0%,-3.8%
CCc1ccc(-c2nc3c(=O)n(C)c(=O)nc-3n(CC)n2)cc1,/,/,1.26µM*,0.891µM*,/
CC=C(C)C(=O)O[C@H]1C(C)=C[C@]23C(=O)[C@@H](C=C(CO)[C@@H](O)[C@]12O)[C@H]1[C@@H](C[C@H]3C)C1(C)C,/,/,/,/,-14.6%
C=C1C(=O)O[C@H]2C[C@H]1[C@@H](OC(C)=O)C/C(C)=C/CC/C(C)=C\CC[C@]2(C)O,7.94µM*,/,-102.5%,3.16µM*,5.62µM*
CCOC(=O)CNC(c1ccccc1)c1cc(Br)ccc1NC(=O)OCC (stereo not drawn),i,5.0%,2.9%,-12.3%,-1.4%
SMILES,S2 tox,Apoferritin bind,HepG2 tox,TGFb inhibitor,ATXN2 expr inh
Cc1cc(C)c(NS(=O)(=O)c2ccc(-c3cnc(C4CC4)o3)cc2)c(C)c1,?,75.0%,-67.3%,1.41µM*,-31.0%
COc1ccccc1C1CN(Cc2cnn(C)c2)Cc2ccccc2O1 (stereo not drawn),i,/,/,/,/
O=C(Cc1cccs1)Nc1cccc(-c2nc3cc4ccccc4cc3[nH]2)c1,?,64.7%,-74.1%,11.2µM*,-35.9%
O=C(NCCc1ccccn1)C1CC12CCN(C(=O)c1cccc(C(F)(F)F)c1)CC2 (stereo not drawn),i,/,/,/,/
CC(=O)c1ccc(-c2ccc3c4c(ccc3c2)OC(CNC(=O)[C@@H]2CCCN2C(C)=O)C4)s1 (stereo partly drawn),i,/,/,/,/
O=C(NCC(c1ccco1)S(=O)(=O)c1ccc(Cl)cc1)c1ccc(C(F)(F)F)cc1 (stereo not drawn),/,-3.0%,-16.5%,15.8µM*,/
COc1cccc(C=NNC(=O)c2ccncc2)c1O,i,/,-11.5%,14.0%,10µM*
COC(=O)c1ccc(C)c(NC(=O)CCNC(=O)c2ccc([N+](=O)[O-])cc2)c1,i,-5.9%,4.47µM*,-4.4%,7.9%
O=C1C=C(N2CCOCC2)c2ccccc2C1=O,25.1µM*,-17.8%,5.01µM*,5.01µM*,?
COc1ccc(C2C(C(=O)OCC3CCCO3)=C(C)NC3=C2C(=O)CC(c2ccco2)C3)cc1O (stereo not drawn),i,-22.3%,-12.0%,15.8%,1.8%
CCC(=O)C1=C(c2ccccc2)N(C(=O)CC)n2c(nnc2-c2ccccc2)S1,/,-1.0%,-2.1%,-1.7%,/
CC(C)c1nnc(NC(=O)c2nc(S(=O)(=O)Cc3ccccc3F)ncc2Cl)s1,7.08µM*,-12.7%,-104.0%,12.6µM*,10µM*
CCN(CC)c1ccc(NS(=O)(=O)c2ccc(-c3cnc(C4CC4)o3)cc2)c(C)c1,?,-1.1%,-22.4%,?,?
CCOC(=O)OCC1OC(c2ccccc2)C=CC1Oc1cccc(N(C)C)c1 (stereo not drawn),/,-13.6%[15.3 µM],/,/,/
O=C1/C(=C/c2ccccn2)COc2ccccc21,i,-15.6%,-17.4%,-6.4%,13.6%
Cc1cccc(-n2cc(CNCCc3nc(C)cc(C)n3)c(-c3cccc(F)c3)n2)c1,/,-18.6%,-74.3%,11.2µM*,28.2µM*
CC(C)(C(=O)NCC(F)(F)C(F)(F)F)C(=O)N[C@@H]1C(=O)Nc2ccccc2-c2ccccc21,/,/,/,/,-12.3%
COc1ccc(N(Cc2ccccc2)C(=O)c2nc(S(C)(=O)=O)ncc2Cl)cc1,/,-19.3%,-109.4%,2µM*,/
CCCCCc1cc(=O)oc2c(C(CCN(CC)CC)c3cc(OC)c(OC)c(OC)c3)c(OC)cc(OC)c12 (stereo not drawn),31.6µM*,-8.1%,17.8µM*,?,?
Cc1ccc(S(=O)(=O)N2C[C@H]3n4c(=O)ccc(=O)n4C[C@H](OC(=O)NCc4ccccc4F)[C@@]3(O)C2)cc1,/,/,-18.2%,?,?
Cc1nc(C(=O)NCC(=O)O)c(O)c2ccc(Oc3ccccc3)cc12,/,/,/,/,22.6%
Cc1ccc(OCC(=O)Nc2ccc(Cl)cc2)c(-n2nc3ccccc3n2)c1,/,-7.5%,-35.6%,4.7%,35.5µM*
COc1cc([N+](=O)[O-])ccc1NC(=O)COC(=O)c1c[nH]c(=O)[nH]c1=O,?,/,1.9%,-16.6%,-1.9%
O=[N+]([O-])c1ccc(Nc2ccccc2-c2ccccc2)c2nonc12,/,/,/,/,-28.6%
